Activity calls are given as the source filed them. How the source made its calls: active means hit-call score of the fitted dose curve at least 0.9, where 1 is the maximum; inactive means score below 0.9.
Experiments:
Settings in all cases: mRNA level, 48 h; actives raise or lower the signal
[1] = read-out: Insulin-like growth factor-binding protein 1 (IGFBP1), IGFBP1 (gene 3484); test: LTEA_HepaRG_IGFBP1: Life Technologies and Expression Analysis (LTEA) Assay for Insulin-like growth factor-binding protein 1 (IGFBP1) using HepaRG (AID 2283508)
Outline: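 Read-out is qRT-PCR transcript level normalized to three housekeeping genes, fitted in both directions against 0.5% DMSO. Differentiated HepaRG cells received eight half-log concentrations (top 100 uM) in duplicate for 48 h in serum-free induction medium.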

[2] = read-out: Interleukin 6 (IL6), IL6 (gene 3569); test: LTEA_HepaRG_IL6: Life Technologies and Expression Analysis (LTEA) Assay for Interleukin 6 (IL6) using HepaRG (AID 2283509)
Outline: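 qRT-PCR read-out of IL6 transcript, normalized to three housekeeping genes, after 48 h chemical exposure of HepaRG cells; 8-point half-log series, top 100 uM, 0.5% DMSO vehicle. Bidirectional curve fitting against DMSO baseline.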

[3] = read-out: Interleukin 6 Receptor (IL6R), IL6R (gene 3570); test: LTEA_HepaRG_IL6R: Life Technologies and Expression Analysis (LTEA) Assay for Interleukin 6 Receptor (IL6R) using HepaRG (AID 2283510);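 on AC50: TaqMan qRT-PCR signal normalized to ACTB GAPDH and POLR2A housekeeping genes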
Outline: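 HepaRG, 48 h exposure, 8-pt half-log series, top 100 uM, 0.5% DMSO vehicle, duplicates. Read-out: TaqMan qRT-PCR of IL6R transcript, housekeeping-gene normalized. Gain or loss fitted relative to DMSO baseline.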

[4] = read-out: Potassium channel subfamily K member 1 (KCNK1), KCNK1 (gene 3775); test: LTEA_HepaRG_KCNK1: Life Technologies and Expression Analysis (LTEA) Assay for Potassium channel subfamily K member 1 (KCNK1) using HepaRG (AID 2283511)
Outline: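 HepaRG, 48 h exposure, 8-pt half-log series top 100 uM, 0.5% DMSO vehicle, duplicates. Readout: KCNK1 transcript by qRT-PCR (Fluidigm array), housekeeping-normalized; bidirectional curve fit relative to DMSO baseline.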

[5] = read-out: JUN Transcription Factor, JUN (gene 3725); test: LTEA_HepaRG_JUN: Life Technologies and Expression Analysis (LTEA) Assay for JUN Transcription Factor using HepaRG (AID 2283513)
Outline: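 HepaRG, 48 h exposure, 8-pt half-log series top 100 uM, 0.5% DMSO, duplicate. JUN mRNA by qRT-PCR (Fluidigm), housekeeping-normalized (ACTB/GAPDH/POLR2A); bidirectional curve fit vs DMSO baseline.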

[6] = read-out: Lipase C (LIPC), LIPC (gene 3990); test: LTEA_HepaRG_LIPC: Life Technologies and Expression Analysis (LTEA) Assay for Lipase C (LIPC) using HepaRG (AID 2283514)
Outline: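 HepaRG, 48 h exposure, 8-pt half-log series from 100 uM in 0.5% DMSO, duplicates. Readout: LIPC mRNA by Fluidigm qRT-PCR, housekeeping-normalized (ACTB/GAPDH/POLR2A). Gain or loss fitted bidirectionally against DMSO baseline.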

[7] = read-out: Lipoprotein lipase (LPL), LPL (gene 4023); test: LTEA_HepaRG_LPL: Life Technologies and Expression Analysis (LTEA) Assay for Lipoprotein lipase (LPL) using HepaRG (AID 2283515)
Outline: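 HepaRG, 48 h exposure, 8-pt half-log dilutions from 100 uM, 0.5% DMSO vehicle, duplicates; qRT-PCR (Fluidigm array) of LPL mRNA vs housekeeping genes; bidirectional curve fit relative to DMSO baseline.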

[8] = read-out: MicroRNA 122 (MIR122), gene 406906; test: LTEA_HepaRG_MIR122: Life Technologies and Expression Analysis (LTEA) Assay for MicroRNA 122 (MIR122) using HepaRG (AID 2283516); further: the transcript read is the microRNA miR-122
Outline: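 qRT-PCR read-out (TaqMan, Fluidigm array), normalized to three housekeeping genes; HepaRG cells dosed 48 h at 8 concentrations up to 100 uM in 0.5% DMSO, duplicate; gain or loss fitted against DMSO baseline.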

[9] = read-out: matrix metalloproteinase-10 (MMP10), MMP10 (gene 4319); test: LTEA_HepaRG_MMP10: Life Technologies and Expression Analysis (LTEA) Assay for matrix metalloproteinase-10 (MMP10) using HepaRG (AID 2283517)
Outline: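 Transcript levels come from Fluidigm qRT-PCR normalized to three housekeeping genes, with curves fitted bidirectionally against 0.5% DMSO. Human HepaRG cells were dosed for 48 hours at concentrations up to 100 uM.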

[10] = read-out: MYC, MYC (gene 4609); test: LTEA_HepaRG_MYC: Life Technologies and Expression Analysis (LTEA) Assay for MYC using HepaRG (AID 2283518)
Outline: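 MYC transcript changes, up or down relative to 0.5% DMSO, from TaqMan qRT-PCR normalized to three housekeeping genes. Human HepaRG cultures received chemicals for 48 h at eight half-log concentrations up to 100 uM, in duplicate.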

[11] = read-out: Paternally Expressed 10 (PEG10), PEG10 (gene 23089); test: LTEA_HepaRG_PEG10: Life Technologies and Expression Analysis (LTEA) Assay for Paternally Expressed 10 (PEG10) using HepaRG (AID 2283520);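 on AC50: PEG10 transcript by qRT-PCR normalised to ACTB GAPDH and POLR2A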
Outline: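 qRT-PCR read-out: PEG10 mRNA normalised to three housekeeping genes, fitted bidirectionally against 0.5% DMSO vehicle. HepaRG cells received test chemicals for 48 h in serum-free induction medium, 8 points, top 100 uM, half-log steps.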

[12] = read-out: Nuclear factor NF-kappa-B p105 subunit (Homo sapiens) (UniProt P19838); test: LTEA_HepaRG_NFKB1: Life Technologies and Expression Analysis (LTEA) Assay for Nuclear Factor Kappa B Subunit 1 (NFKB1) using HepaRG (AID 2283521);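 further: TaqMan qRT-PCR transcript normalised to ACTB GAPDH and POLR2A housekeeping genes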
Outline: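 Differentiated human HepaRG cells were exposed for 48 h in serum-free induction medium to eight concentrations (top 100 uM, half-log steps, 0.5% DMSO), in duplicate. NFKB1 mRNA was measured by TaqMan qRT-PCR, normalized to ACTB/GAPDH/POLR2A, and fitted bidirectionally against DMSO.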

[13] = read-out: Protein phosphatase 2A (PPP2R4), PTPA (gene 5524); test: LTEA_HepaRG_PPP2R4: Life Technologies and Expression Analysis (LTEA) Assay for Protein phosphatase 2A (PPP2R4) using HepaRG (AID 2283522)
Outline: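 HepaRG, 48 h exposure, 8-pt half-log series from 100 uM, 0.5% DMSO vehicle, duplicates. Readout: PPP2R4 mRNA, Fluidigm qRT-PCR, housekeeping-normalized. Bidirectional curve fit vs DMSO baseline.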

[14] = read-out: Phosphatase and tensin (PTEN), PTEN (gene 5728); test: LTEA_HepaRG_PTEN: Life Technologies and Expression Analysis (LTEA) Assay for Phosphatase and tensin (PTEN) using HepaRG (AID 2283523)
Outline: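 HepaRG, 48 h exposure, 8-pt half-log series from 100 uM top, 0.5% DMSO vehicle, duplicates. Readout: Fluidigm qRT-PCR of PTEN transcript; housekeeping normalization (ACTB, GAPDH, POLR2A). Gain or loss fitted relative to DMSO baseline.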

[15] = read-out: solute carrier (SLC22A1), SLC22A1 (gene 6580); test: LTEA_HepaRG_SLC22A1: Life Technologies and Expression Analysis (LTEA) Assay for solute carrier (SLC22A1) using HepaRG (AID 2283524)
Outline: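 qRT-PCR readout (TaqMan, Fluidigm arrays) of SLC22A1 transcript, normalized to three housekeeping genes; bidirectional curve fit relative to 0.5% DMSO vehicle. Differentiated human HepaRG cells, 48 h chemical exposure, top concentration 100 uM, half-log steps, eight points.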

[16] = read-out: NAD(P)H dehydrogenase [quinone] 1 (NQO1), NQO1 (gene 1728); test: LTEA_HepaRG_NQO1: Life Technologies and Expression Analysis (LTEA) Assay for NAD(P)H dehydrogenase [quinone] 1 (NQO1) using HepaRG (AID 2283526)
Outline: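 qRT-PCR read-out (Fluidigm TaqMan), normalized to three housekeeping genes, after 48 h chemical exposure of HepaRG cells. Concentrations: eight points, top 100 uM, half-log steps, 0.5% DMSO vehicle. Gain or loss of signal fitted relative to DMSO.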

[17] = read-out: Pyruvate Dehydrogenase Kinase 4 (PDK4), PDK4 (gene 5166); test: LTEA_HepaRG_PDK4: Life Technologies and Expression Analysis (LTEA) Assay for Pyruvate Dehydrogenase Kinase 4 (PDK4) using HepaRG (AID 2283525)
Outline: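 HepaRG (human liver line), 48 h chemical exposure, 8-pt half-log CRC top 100 uM, 0.5% DMSO vehicle, duplicates. Readout: TaqMan qRT-PCR of PDK4 mRNA, housekeeping-normalized; gain/loss fit relative to DMSO baseline.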

[18] = read-out: Keratin 19 (KRT19), KRT19 (gene 3880); test: LTEA_HepaRG_KRT19: Life Technologies and Expression Analysis (LTEA) Assay for Keratin 19 (KRT19) using HepaRG (AID 2283512)
Outline: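 KRT19 transcript measured by TaqMan qRT-PCR, referenced to three housekeeping genes, after HepaRG cells received test chemicals for 48 h. Eight half-log concentrations, top 100 uM, 0.5% DMSO vehicle; increases and decreases both fitted.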

[19] = read-out: matrix metalloproteinase-3 (MMP3), MMP3 (gene 4314); test: LTEA_HepaRG_MMP3: Life Technologies and Expression Analysis (LTEA) Assay for matrix metalloproteinase-3 (MMP3) using HepaRG (AID 2283519)
Outline: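 qRT-PCR read-out of MMP3 mRNA (normalised to three housekeeping genes) in HepaRG liver cells after 48 h chemical exposure; 8-point half-log series, top 100 uM, 0.5% DMSO vehicle. Bidirectional curve fitting against DMSO baseline.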

Measured: AC50

Sequence of Nuclear factor NF-kappa-B p105 subunit (Homo sapiens) (P19838 whole entry, looked up): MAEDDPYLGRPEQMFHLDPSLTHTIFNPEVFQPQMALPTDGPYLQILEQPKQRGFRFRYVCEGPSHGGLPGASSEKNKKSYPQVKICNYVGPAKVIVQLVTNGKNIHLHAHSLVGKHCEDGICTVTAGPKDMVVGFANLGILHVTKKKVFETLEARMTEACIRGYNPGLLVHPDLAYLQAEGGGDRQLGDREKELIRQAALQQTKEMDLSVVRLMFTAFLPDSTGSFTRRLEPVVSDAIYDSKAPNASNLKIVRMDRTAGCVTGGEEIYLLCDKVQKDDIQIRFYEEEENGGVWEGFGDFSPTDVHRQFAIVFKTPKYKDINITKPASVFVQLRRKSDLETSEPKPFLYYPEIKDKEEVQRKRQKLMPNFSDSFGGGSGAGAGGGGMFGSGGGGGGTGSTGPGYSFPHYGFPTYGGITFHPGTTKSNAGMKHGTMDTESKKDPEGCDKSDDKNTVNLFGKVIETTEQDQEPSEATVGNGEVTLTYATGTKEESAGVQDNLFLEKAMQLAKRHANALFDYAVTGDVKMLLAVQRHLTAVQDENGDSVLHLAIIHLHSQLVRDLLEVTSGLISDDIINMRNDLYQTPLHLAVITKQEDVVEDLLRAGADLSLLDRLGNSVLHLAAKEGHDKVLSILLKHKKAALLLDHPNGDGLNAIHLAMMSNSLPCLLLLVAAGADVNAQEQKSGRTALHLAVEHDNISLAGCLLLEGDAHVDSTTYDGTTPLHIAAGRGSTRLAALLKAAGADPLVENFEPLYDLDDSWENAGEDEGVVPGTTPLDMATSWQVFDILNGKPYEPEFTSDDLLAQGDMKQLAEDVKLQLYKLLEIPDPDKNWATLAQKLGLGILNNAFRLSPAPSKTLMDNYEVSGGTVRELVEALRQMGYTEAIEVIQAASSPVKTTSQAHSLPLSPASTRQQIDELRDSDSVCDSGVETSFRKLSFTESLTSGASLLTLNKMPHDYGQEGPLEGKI

ClC(Cl)=C(c1ccc(Cl)cc1)c1ccc(Cl)cc1
not listed: [17] | [18] | [19]
inactive: all other assays above

CC#Cc1cc(C)nc(Nc2ccccc2)n1
inactive: [3] | [4] | [5] | [9] | [12] | [13] | [14] | [16]
active: [1] 21.9 µM | [2] 23.6 µM | [6] 15.3 µM | [7] 3.75 µM | [8] 21.7 µM | [10] 28.4 µM | [11] 13.1 µM | [15] 26.4 µM | [17] 19.2 µM

CC(c1ccc(O)cc1)(c1ccc(O)cc1)c1ccc(O)cc1
inactive: [4] | [6] | [12] | [16]
active: [1] 18.8 µM | [2] 80.8 µM | [3] 72.7 µM | [18] 50 µM | [5] 82.9 µM | [7] 68.6 µM | [8] 77.9 µM | [9] 50 µM | [10] 94.2 µM | [13] 69.7 µM | [14] 74.3 µM | [15] 41.4 µM | [17] 70.9 µM

CCCCCCCCCC[N+](C)(C)CCCCCCCCCC
inactive: [3] | [6] | [8] | [9] | [10] | [12] | [13] | [16]
active: [1] 81.6 µM | [2] 78.3 µM | [5] 90.5 µM | [7] 88.7 µM | [19] 94 µM | [11] 50 µM | [14] 83.2 µM | [15] 61.5 µM | [17] 82.5 µM

From PubChem BioAssay (EPA / NIEHS)
